Data on 37 compounds can be found in paper PMC4336329 (PLoS ONE, 2015).

Among all 310,000 compounds or so, about 14,000 (4.5%) showed an effect of 50% or more. The effect is printed as a negative number. The full list was thinned out, with strong results kept by preference.
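Also: peak tail current of the secondary pulse compared with the same well before compound.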

human ether-à-go-go-related gene (hERG) potassium channel, sequence (Q12809 whole entry, looked up): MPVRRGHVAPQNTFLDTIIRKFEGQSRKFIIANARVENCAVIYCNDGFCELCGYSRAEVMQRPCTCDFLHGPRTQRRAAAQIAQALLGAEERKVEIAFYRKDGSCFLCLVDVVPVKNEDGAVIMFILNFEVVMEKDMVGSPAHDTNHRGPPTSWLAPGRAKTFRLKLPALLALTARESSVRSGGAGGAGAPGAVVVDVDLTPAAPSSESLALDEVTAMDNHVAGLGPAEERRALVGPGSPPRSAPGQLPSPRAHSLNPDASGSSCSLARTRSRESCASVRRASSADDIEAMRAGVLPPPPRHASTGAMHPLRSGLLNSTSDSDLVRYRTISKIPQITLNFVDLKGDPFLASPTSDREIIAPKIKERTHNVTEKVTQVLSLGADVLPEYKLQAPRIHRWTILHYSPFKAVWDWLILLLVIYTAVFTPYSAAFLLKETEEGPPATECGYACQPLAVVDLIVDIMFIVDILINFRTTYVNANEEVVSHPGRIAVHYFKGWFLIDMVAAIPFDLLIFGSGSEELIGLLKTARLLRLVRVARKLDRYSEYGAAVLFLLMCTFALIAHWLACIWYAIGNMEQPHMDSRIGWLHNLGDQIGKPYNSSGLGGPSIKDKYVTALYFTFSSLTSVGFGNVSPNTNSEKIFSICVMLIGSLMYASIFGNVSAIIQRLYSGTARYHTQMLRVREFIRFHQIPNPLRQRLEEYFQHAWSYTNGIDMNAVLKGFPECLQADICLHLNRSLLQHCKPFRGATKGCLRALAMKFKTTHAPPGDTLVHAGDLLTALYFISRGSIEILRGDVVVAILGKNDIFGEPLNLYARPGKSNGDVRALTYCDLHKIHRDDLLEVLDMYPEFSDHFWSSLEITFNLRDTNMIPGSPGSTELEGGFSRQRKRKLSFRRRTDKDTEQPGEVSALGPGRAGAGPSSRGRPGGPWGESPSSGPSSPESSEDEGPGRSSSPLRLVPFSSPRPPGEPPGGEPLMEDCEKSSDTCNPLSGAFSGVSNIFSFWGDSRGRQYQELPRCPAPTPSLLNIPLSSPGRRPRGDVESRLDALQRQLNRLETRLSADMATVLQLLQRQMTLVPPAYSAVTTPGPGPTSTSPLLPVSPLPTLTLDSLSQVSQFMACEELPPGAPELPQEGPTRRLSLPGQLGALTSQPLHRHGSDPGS

The target of the assay is human ether-à-go-go-related gene (hERG) potassium channel (human, UniProt Q12809). Briefly: primary screen, population patch clamp on CHO cells stably expressing hERG; higher = less effect of the substance. How it is done:
Briefly, Chinese hamster ovary (CHO) cells stably expressing the hERG channel were dislodged from tissue culture flasks and dispensed into PPC plates. […] During the recording, background leak currents were estimated by a 100 ms step to -80 mV from an initial holding potential of -70 mV and subtracted from the subsequent current measurement. The campaign was conducted in two phases using slight differences in recording protocol. In the first phase, the initial voltage pulse used a 100 ms step to -30 mV from a holding potential of -70 mV, a 2 s conditioning step to +25 mV, and a 2 s test step to -30 mV. During the second phase of the screen, the potential during the conditioning step was raised to +45 mV. In both phases of the campaign, a secondary voltage pulse was applied using the same parameters as the second phase initial pulse. The initial and secondary pulses were applied in the absence of compound, and upon application of 1 μM and 10 μM test concentrations. […]
`Cl.Nc1nc(-c2ccc3c(c2)OCCO3)cs1`: the “hERG current change (%, negative = inhibition) at 10uM” value came out at 19.4%.
The figure for `O=C(CCCNC(=O)c1ccc(Cl)cc1)Nc1cccc(S(=O)(=O)N2CCCCC2)c1` is -20.2%.
`O=C(O)C(=O)O.OC(COC(c1ccc(F)cc1)c1ccc(F)cc1)CN1CCCC(C(F)(F)F)C1` (stereo not shown): the “hERG current change (%, negative = inhibition) at 10uM” value is given as 10.8%.
For the compound `Cc1sc2ncnc(N3CCC(C(=O)NCC(=O)Nc4ccc(F)c(F)c4)CC3)c2c1C`, the “hERG current change (%, negative = inhibition) at 10uM” value is reported as -67.2%.
Take `O=C(O)C(Cc1ccccc1)N1C(=O)CCC1=O` (stereo not shown): the “hERG current change (%, negative = inhibition) at 10uM” value is 14.4%.
For the compound `Cn1c(CO)c(-c2ccccc2)c2cc([N+](=O)[O-])ccc21`, the “hERG current change (%, negative = inhibition) at 10uM” value turned out to be 10.2%.
The same measure for `O=c1c2sccc2nc(SCc2cc(=O)n3cc(Cl)ccc3n2)n1Cc1ccccn1`: -26.2%; for `O=C(OCC(=O)c1ccc[nH]1)c1ccc(Cl)nc1`: -5.61%.
Turning to `Nc1c(/C=C2\C=Nc3ccccc32)c(=O)nc2sc(CC(=O)N3CCOCC3)nn12`, the “hERG current change (%, negative = inhibition) at 10uM” value is listed as 17.2%.
Turning to `O=C(CO/N=C/c1ccc(OC(F)F)cc1)NCc1cccs1`, the “hERG current change (%, negative = inhibition) at 10uM” value is recorded as -62.6%.
The same measure for `COc1ccc(-c2nc(N)n(S(=O)(=O)c3ccc(C)cc3)n2)cc1`: 39%; for `CN(C)c1ccc(/C=N/N(Cc2ccccc2)c2ccccc2)cc1`: 3.54%.
Take `O=C(Nc1cc(Cl)ccc1-n1cncn1)c1ccc([N+](=O)[O-])s1`: the “hERG current change (%, negative = inhibition) at 10uM” value is recorded as -27.9%.
Take `COc1nc(NC2CCCCC2)nc(N2CCCCCC2)n1`: the “hERG current change (%, negative = inhibition) at 10uM” value was determined as 4.84%.
The same measure for `COc1ccc(-c2ocnc2C(=O)Nc2ccc3c(c2)CCC3)cc1`: 8.64%; for `COc1ccc(C2=NS(=O)(=O)N(C)C(C(=O)NC3CCCC3)=C2)cc1`: 2.43%.
Consider `CC(=O)c1cccc(NC(=O)CSc2n[nH]c(-c3ccncc3)n2)c1`, for which the “hERG current change (%, negative = inhibition) at 10uM” value was 10.5%.
In the case of `CC1CCCCN1CCNc1nc(=S)[nH]c2ccccc12` (stereo not shown), the “hERG current change (%, negative = inhibition) at 10uM” value is on record as -67.5%.
The same measure for `COc1ccc(CN2CCN(c3ncccn3)CC2)c(C)c1C`: -35.9%; for `O=C(N/N=C/c1ccc(O)cc1)c1ccc(COc2cc(Cl)ccc2Cl)o1`: 7.07%; for `COc1ccc(NC(=O)c2cccc3c2C(=O)N(CC2CCCO2)C3)cc1OC` (stereo not shown): -17.9%.
Take `CCCCn1nc(C(=O)N(CC)CC(=O)Nc2c(F)cccc2F)c2ccccc2c1=O`: the “hERG current change (%, negative = inhibition) at 10uM” value is reported as -7.72%.
The figure for `CC1CC(C)CN(C(=O)c2ccncc2)C1` (stereo not shown) is 10.1%.
The figure for `COc1cc(C(=O)NNC(=O)c2cc(C)[nH]n2)cc(OC)c1OC` is 18.8%.
The same measure for `COc1ccc(-c2nc3nc(C)cc(=O)n3[nH]2)cc1`: 17.9%.
With `Cc1nc(NC(=O)CN2CCCCC2)sc1C(=O)N(C)C`, the “hERG current change (%, negative = inhibition) at 10uM” value came out at 1.37%.
The same measure for `Cc1cc(C)cc(C(=O)NCC(=O)OCC(=O)c2c(N)n(C)c(=O)n(C)c2=O)c1`: 17.4%; for `O=C1C2=C(CCCC2)C(=O)N1CNc1ccccc1`: 16.3%; for `CCN1CCN(C(CNS(=O)(=O)c2ccc(OC)c(C)c2)c2cccnc2)CC1` (stereo not shown): -70.2%.
The same measure for `O=C(CSc1nc(=O)n2ccccc2n1)N1CCC(Cc2ccccc2)CC1`: -58.1%.
As to `COc1cccc(C(=O)NCC(=O)OCC(=O)c2ccccc2)c1`, the “hERG current change (%, negative = inhibition) at 10uM” value is 2.59%.
Consider `COC(=O)c1ccc(CNC(=O)c2ccc3c(c2)S(=O)(=O)N=C2CCCCCN23)cc1`, for which the “hERG current change (%, negative = inhibition) at 10uM” value is listed as -10.5%.
For the compound `Cc1ccc(Oc2ccc(OCC(=O)NC(C)C(=O)O)cc2)cc1` (stereo not shown), the “hERG current change (%, negative = inhibition) at 10uM” value is recorded as -25.1%.
As to `Cc1ncc(CN2CCCC(C(=O)Nc3ccc(-n4ccnc4C)cc3)C2)cn1` (stereo not shown), the “hERG current change (%, negative = inhibition) at 10uM” value is listed as 12.8%.
For the compound `Cc1cc(N2CCN(C)CC2)ccc1NC(=O)c1ccc(-c2ccc(Cl)cc2)o1`, the “hERG current change (%, negative = inhibition) at 10uM” value is -80%.
Turning to `Cc1cccc(NC(=O)N2C3CCCC2CC(NC(=O)C(C)(C)C)C3)c1` (stereo not shown), the “hERG current change (%, negative = inhibition) at 10uM” value is 1.47%.
Turning to `O=C(CN1C(=O)C2CCCCC2C1=O)N1CCN(c2ccc(F)cc2)CC1` (stereo not shown), the “hERG current change (%, negative = inhibition) at 10uM” value is -12.2%.
